As a reminder, the inhibition is the relative decrease from the control value, in per cent.

Structures are written as SMILES. “And” between values parts separate entries of the source, which are not always exact repeats. Equal values may be shown once. Hit rate of the full screen: of about 360,000 compounds, about 1,500 (0.42%) were called active. The list comes from a sample in which actives are over-represented; it also holds similar structures and randomly drawn compounds. A number with no mark means an inactive call. No stated cut-off is given here; in the data, active means inhibition above about 13% (passing the limit was not always enough); inactive means the rest.

Inhibition data for 89 compounds are collected here from PubChem BioAssay AID602123 (The Scripps Research Institute Molecular Screening Center, 2011).

Chain of Lon protease (Escherichia coli (strain K12)) (P0A9M0 whole entry, looked up): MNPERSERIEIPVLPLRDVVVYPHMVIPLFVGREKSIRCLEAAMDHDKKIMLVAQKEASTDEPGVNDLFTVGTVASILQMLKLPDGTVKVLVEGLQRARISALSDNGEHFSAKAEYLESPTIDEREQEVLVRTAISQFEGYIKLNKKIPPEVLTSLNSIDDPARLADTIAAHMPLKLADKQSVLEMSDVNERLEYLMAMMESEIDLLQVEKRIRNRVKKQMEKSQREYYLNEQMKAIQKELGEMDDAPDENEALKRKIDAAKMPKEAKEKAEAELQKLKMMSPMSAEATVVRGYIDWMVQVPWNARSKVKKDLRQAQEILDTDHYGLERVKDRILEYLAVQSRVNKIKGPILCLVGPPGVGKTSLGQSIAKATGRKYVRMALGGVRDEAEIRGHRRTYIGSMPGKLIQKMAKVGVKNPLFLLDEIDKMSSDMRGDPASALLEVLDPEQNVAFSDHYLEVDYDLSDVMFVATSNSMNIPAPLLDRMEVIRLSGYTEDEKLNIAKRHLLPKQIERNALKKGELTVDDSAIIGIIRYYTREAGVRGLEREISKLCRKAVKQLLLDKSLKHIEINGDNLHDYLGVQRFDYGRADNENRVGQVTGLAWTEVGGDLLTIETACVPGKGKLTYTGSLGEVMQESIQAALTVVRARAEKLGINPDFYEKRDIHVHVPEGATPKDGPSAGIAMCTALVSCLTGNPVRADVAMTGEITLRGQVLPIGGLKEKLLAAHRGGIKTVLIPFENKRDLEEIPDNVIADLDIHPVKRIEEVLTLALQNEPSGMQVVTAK

This experiment has as its target Lon protease (Escherichia coli (strain K12)) (UniProt P0A9M0). The experiment is described as follows: inhibitors of E. coli Lon protease, primary screen, biochemical, fluorescence polarization (AID 602123).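 Further: 0% = enzyme with probe and DMSO and 100% = no enzyme.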 The settings on record: purified E. coli Lon protease, at 7.94 µM, hits give high values. (In general: Polarisation of emitted light reports the rotation of a fluorescent probe.)
For the compound `CCOC(=O)c1cccc(NC(=O)C2CCCN(S(=O)(=O)c3cnc[nH]3)C2)c1` (centres undefined), the inhibition is -1.61%.
Turning to `COCCn1c(N)c(NCc2ccccc2)c(=O)[nH]c1=O`, the inhibition is 31.1% (active).
For the compound `O=C(CN1CCN(S(=O)(=O)c2cccc(Cl)c2)CC1)N1CCCCC1`, the inhibition is -0.39%.
The value for `COc1ccc(C(=O)NC(C)CCc2ccccc2)c(OC)c1` (centres undefined) was 35.8% (active).
For `Cc1ccc(S(=O)(=O)N2CCN(C(=O)CSc3cc(C)ccc3C)CC2)c(C)c1`, the inhibition is 1.59%.
Turning to `O=C(C1CC1)N1N=C(c2ccc(Br)cc2)CC1(O)C(F)(F)F` (centres undefined), the inhibition was -8.02%.
The result for `CCC(C)(C)NC(=O)C(c1cccn1C)N(Cc1ccc(C)cc1)C(=O)Cn1nnc2ccccc21` (centres undefined) reads 0.29%; that for `COc1ccc(S(=O)(=O)N2CCOCC2)cc1NC(=O)COc1ccccc1`, -17.8%; that for `Cc1cccc(N2CCC(NCc3c(C(=O)N4CCCCC4)nc4c(C)cccn34)CC2)c1`, 29% (active).
The result for `CCN1C(=O)[C@H]2[C@@H](c3ccc(-c4ccc(OC)cc4)cc3)N[C@@](Cc3ccccc3)(C(=O)OC)[C@H]2C1=O` reads -4.73%.
`COc1cc(CNCc2ccc3c(c2)OCO3)c([N+](=O)[O-])cc1OC`: the inhibition is -8.35%.
The value for `Cc1c(/C=N/N2C(=O)C3C4C=CC(C4)C3C2=O)c2ccccc2n1C` (centres undefined) was 0.26%; that for `Cc1nc(N)sc1-c1ccccc1` was -2.59%; that for `Cc1ccc(S(=O)(=O)CCC(=O)OCc2ccccc2)cc1` was 15.9% (active).
Regarding `CSc1ccccc1NC(=O)Cc1ccc(Br)cc1`, the inhibition was 3.49%.
Consider `COc1cc(C(=O)Nc2ncccc2C)ccc1OCC(=O)N1CCOCC1`, for which the inhibition is -2.64%.
As to `CCCCC(O)(CCCC)C(=O)NN(C(=O)CCl)c1ccccc1`, the inhibition is -2.85%.
Consider `CCN1C(=O)[C@H]2[C@@H](c3ccc(-c4ccc(F)cc4)cc3)N[C@@](Cc3ccccc3)(C(=O)OC)[C@H]2C1=O`, for which the inhibition was -0.32%.
As to `CCOC(=O)C1CCN(Cc2c(C(=O)N3CCOCC3)nc3c(C)cccn23)CC1`, the inhibition was -0.49%.
For the compound `COc1cccc(NC(=O)N2C3CCCC2CC(NC(C)=O)C3)c1` (centres undefined), the inhibition is -2.6%.
On to `C=CCn1c(=S)sc2c(=O)[nH]c(C)nc21`, for which the inhibition was 5.17%.
For `Cc1cc(NC(=O)C(C)N2C(=O)c3ccccc3S2(=O)=O)no1` (centres undefined), the inhibition is -0.19%.
In the case of `CCCc1cc(=O)[nH]c(SCC(=O)N2CCN(S(=O)(=O)c3ccc(C)cc3C)CC2)n1`, the inhibition is 22.9% (active).
With `O=C(CSc1n[nH]c(-c2cccs2)n1)N1CCCCC1`, the inhibition is 0.33%.
For `C/C(=N\NC(=O)NC1CCCCC1)c1ccc(OC(F)F)cc1OC(F)F`, the inhibition was -5.36%.
`O=C(CN1CCCSc2ccccc21)N1CCN(S(=O)(=O)c2cccc(F)c2)CC1`: the inhibition was 19.9% (active).
In the case of `CCOC(=O)Cn1c(SC)nc2sc3c(c2c1=O)CC(C)(C)OC3`, the inhibition was -4.5%.
Take `Clc1ccccc1CSc1nnc(-c2ccco2)c(-c2ccco2)n1`: the inhibition was 41.5% (active).
For the compound `CCN1CCN(C2CCCCC2NS(=O)(=O)c2ccc(Cl)cc2)CC1` (centres undefined), the inhibition was -11.9%.
`CC1C(c2ccccc2)=[N+]([O-])C2(CCCC2)N1O` (centres undefined): the inhibition is -2.56%.
In the case of `CN(C)c1ccc(Nc2c3c4c(cccc4n(C)c2=O)C(=O)c2ccccc2-3)cc1`, the inhibition is 48.2% (active).
As to `COc1ccc(NC(=O)CC2C(=O)OCC3CCCCN32)cc1Cl` (centres undefined), the inhibition was 1.67%.
Take `CN(Cc1cn(Cc2ccc(C(F)(F)F)cc2)nn1)C1CN(Cc2cn(Cc3ccc(C(F)(F)F)cc3)nn2)S(=O)(=O)C1` (centres undefined): the inhibition was 4.67%.
`Cc1ccc(-n2c(=O)c(C#N)cc3c(=O)n4ccccc4nc32)cc1C`: the inhibition is -8.16%.
Regarding `O=C(NCCc1ccco1)C(=O)NCCC1CCCCN1S(=O)(=O)c1ccccc1` (centres undefined), the inhibition is 0.36%.
Turning to `CCCn1nc(C(=O)OCc2nc(N)nc(Nc3ccccc3C)n2)c2ccccc2c1=O`, the inhibition was -13.7%.
`COC(=O)CNS(=O)(=O)c1ccc(Cc2ccc(S(=O)(=O)NCC(=O)OC)cc2)cc1`: the inhibition was 5.06%.
The result for `COc1ccc(/C=C/CN2CCCC(C(=O)c3cc(F)ccc3F)C2)cc1` (centres undefined) reads -0.58%; that for `COc1cccc(CNC(=O)CCC2CCCN(C(=O)c3ccc(F)c(Cl)c3)C2)c1` (centres undefined), -13.9%; that for `Cc1coc2c(O)cc3c(c12)OC1(N2CCCCC2)C(=O)NCCCC31` (centres undefined), 29.9% (active).
Consider `O=c1oc2ccccc2c(CNc2ccccc2)c1[N+](=O)[O-]`, for which the inhibition is -5.51%.
As for `C/C(CC(=O)Nc1ccc(Cl)cc1)=N\NC(=O)C(=O)NCCO`, the inhibition is -5.9%.
For `N#CC1=C(N)OC2=C(C(=O)CCC2)C1C1CC=CCC1` (centres undefined), the inhibition was 20% (active).
As for `COc1ccc(COC(=O)N/N=C(\C)CC(=O)Nc2ccc(Cl)cc2)cc1`, the inhibition is 9.08%.
Turning to `CNc1cnc(-c2cc(OC)c(OC)c(OC)c2)cn1`, the inhibition was 1.98%.
On to `C[C@]12C=CC(=O)C=C1CC[C@@H]1[C@@H]2C(=O)C[C@@]2(C)[C@H]1CC[C@]2(O)C(=O)CO`, for which the inhibition is -2.3% and 1.49%.
Turning to `O=C(CNC(=O)c1ccccc1F)OCC(=O)c1c[nH]c2ccccc12`, the inhibition was -11.7%.
Regarding `COc1ccc(C)cc1S(=O)(=O)Nc1cc2c3c(c1)CCC(=O)N3CCC2`, the inhibition was 0.26%.
The value for `CC1Cc2cc(/C(O)=C3\C(=O)C(=O)N(Cc4cccnc4)C3c3ccccc3F)ccc2O1` (centres undefined) was -8.03%.
For `O=S1(=O)CC(N2CCN(CCO)CC2)CN1Cc1cn(Cc2ccc(Cl)cc2)nn1` (centres undefined), the inhibition was -4.7%.
For the compound `Oc1ccc(N2CCN(C(=S)NCc3ccccc3)CC2)cc1`, the inhibition is 4.95%.
With `COc1ccc(C2C(C#N)=C(N)Oc3cc(N)ccc32)cc1OC` (centres undefined), the inhibition is -24.5%.
In the case of `COc1ccc(C2CC(c3cccs3)Nc3nnnn32)cc1` (centres undefined), the inhibition was -1.58%.
Consider `CCOC(=O)CC(NC(=O)C1c2ccccc2Oc2ccccc21)c1ccc(C)cc1` (centres undefined), for which the inhibition is -23.2%.
The result for `O=C(NC(=O)c1ccc(Cl)c(Cl)c1)OC1CCS(=O)(=O)C1` (centres undefined) reads -3.19%; that for `Cc1nc2nc3c(cn2n1)C(=O)CC(c1ccccc1)C3` (centres undefined), 6.37%; that for `Cc1ccc(Cc2c(-c3ccco3)nc3ccc(Cl)cn23)cc1`, -7.56%.
As for `Cc1cccc(-c2nnc(SCC(=O)O)n2Cc2ccccc2)c1`, the inhibition was -7.43%.
For the compound `Cc1ccc(CNC(=O)CCN2C(=O)[C@@H]3Cc4ccccc4CN3C2=O)cc1`, the inhibition is 1.97%.
For `CC(C)(C)C(=O)c1c(N)[nH]c(C(=O)c2ccccc2)c1-c1ccc(F)cc1`, the inhibition was -14.5%.
Regarding `CC(NC(=S)Nc1ccc(S(N)(=O)=O)cc1)c1ccc2c(c1)OCO2` (centres undefined), the inhibition is 4.89%.
For `C/C(=N\NC(=O)CCn1nc(C)cc1C)C(C)(C)C`, the inhibition was -2.11%.
As to `Cc1ccn2cc(-c3nonc3C)cc2c1`, the inhibition was 25.1% (active).
Regarding `CC(C)(O)C1=C[N+](=O)CC=C1`, the inhibition is -1.32%.
The value for `COc1ccc2[nH]c(C)c(CCN(Cc3cccs3)C(=S)Nc3ccccc3OC)c2c1` was 18.1% (active).
In the case of `Cc1ccccc1Nc1nc(N)nc(CSc2nnc3ccccn23)n1`, the inhibition was 7.49%.
On to `Cc1ccc(Sc2ccncc2S(N)(=O)=O)cc1`, for which the inhibition was -17.1%.
Take `O=C(OCc1cn([C@H]2C[C@H](c3ccccc3)N(C(=O)c3cccs3)C[C@@H]2O)nn1)c1ccccc1`: the inhibition is 2.92%.
As for `COC(=O)c1cccc(N(C(=O)c2ccco2)C(C(=O)NC2CCCC2)c2ccco2)c1` (centres undefined), the inhibition was -3.87%.
As for `O=C(NCc1ccco1)c1cnn2c(C(F)(F)F)cc(-c3ccco3)nc12`, the inhibition was -0.62%.
With `NC1=C([N+](=O)[O-])C(c2ccccc2)C2=C(CCCC2=O)O1` (centres undefined), the inhibition was -4.86%.
For the compound `Cc1ccc2nc(N3C(=O)C(O)=C(C(=O)c4ccco4)C3c3cccc(O)c3)sc2c1` (centres undefined), the inhibition is -1.95%.
In the case of `COc1ncnc2c1N=C1CC(C)(C)CC(N)=C1S2`, the inhibition was 65.4% (active).
For `O=C(CSc1n[nH]c(-c2cccnc2)n1)Nc1ccnc2ccccc12`, the inhibition is -1.63%.
On to `COc1ccc(NC(=O)CC(NC(C)c2ccccc2)C(=O)O)cc1` (centres undefined), for which the inhibition is 1.2%.
For the compound `Nc1cc(=O)n(Cc2ccccc2)c(=O)n1Cc1ccccc1`, the inhibition was -0.35%.
As to `COc1ccc(N2CCN(S(=O)(=O)CCNC(=O)C34CC5CC(CC(C5)C3)C4)CC2)cc1`, the inhibition is -6.65%.
Turning to `Cc1ccc(CCNC(=O)c2ccc3nc4ccccc4c(=O)n3c2)cc1`, the inhibition is 4.65%.
On to `CCCCOP(=O)(c1ccc(N(C)C)cc1)C(O)c1cc(OC)ccc1OC` (centres undefined), for which the inhibition is 9.34%.
`O=C(C1CCCO1)N1CCN(C(=S)NC2CC2)CC1` (centres undefined): the inhibition is -2.14%.
Consider `O=C(OC1CCOC1=O)c1ccc(-c2nc3ccccc3s2)s1` (centres undefined), for which the inhibition was -3.38%.
Consider `COc1cccc2c1C(=O)c1c(O)c3c(c(O)c1C2=O)CC(O)(C(C)=NNC(=O)c1ccc(Cl)c(Cl)c1)CC3OC1CC(N)C(O)C(C)O1` (centres undefined), for which the inhibition was 636% [above what the read-out allows, likely interference] (active).
`COc1ccc(N2CCN(C3CCCCC3NS(=O)(=O)c3ccccc3)CC2)cc1` (centres undefined): the inhibition is 17.2% (active).
The value for `CCn1c(CNC(=O)c2cc(OC)c(OC)c(OC)c2)cc2cc(C)ccc21` was -10.1%; that for `Cc1ccc(S(=O)(=O)CCC(=O)OCC(=O)NCCc2ccc(S(N)(=O)=O)cc2)cc1` was -12.1%; that for `O=C(CSCc1ccc([N+](=O)[O-])cc1)Nc1cccc(C(=O)Nc2ccccc2C(=O)O)c1` was -7.21%.
On to `CCOC(=O)NC(=O)C(=CNc1cccc(OC)c1)C(=O)NC(=O)OCC`, for which the inhibition was -2.26%.
`COCCn1c(N)c(N(Cc2ccccc2)C(=O)C2CCCCC2)c(=O)[nH]c1=O`: the inhibition is -5.01%.
In the case of `CCOC(=O)N1CCC(NC(=O)CCc2cn(C)c3ccccc23)CC1`, the inhibition is -2.75%.
